Each structure is given as a SMILES string. Out of some 1,400 compounds screened, about 1,100 (79%) were called active. About 20% were inconclusive and are not listed. The call rests on the fitted dose curve. So high a share suggests a set chosen from earlier hits. These entries were drawn from the full list.
Potency means the concentration at half of the fitted maximal effect.

Sequence of Atrial natriuretic peptide receptor 1 (Homo sapiens) (P16066 whole entry, looked up, the tested form may be a part): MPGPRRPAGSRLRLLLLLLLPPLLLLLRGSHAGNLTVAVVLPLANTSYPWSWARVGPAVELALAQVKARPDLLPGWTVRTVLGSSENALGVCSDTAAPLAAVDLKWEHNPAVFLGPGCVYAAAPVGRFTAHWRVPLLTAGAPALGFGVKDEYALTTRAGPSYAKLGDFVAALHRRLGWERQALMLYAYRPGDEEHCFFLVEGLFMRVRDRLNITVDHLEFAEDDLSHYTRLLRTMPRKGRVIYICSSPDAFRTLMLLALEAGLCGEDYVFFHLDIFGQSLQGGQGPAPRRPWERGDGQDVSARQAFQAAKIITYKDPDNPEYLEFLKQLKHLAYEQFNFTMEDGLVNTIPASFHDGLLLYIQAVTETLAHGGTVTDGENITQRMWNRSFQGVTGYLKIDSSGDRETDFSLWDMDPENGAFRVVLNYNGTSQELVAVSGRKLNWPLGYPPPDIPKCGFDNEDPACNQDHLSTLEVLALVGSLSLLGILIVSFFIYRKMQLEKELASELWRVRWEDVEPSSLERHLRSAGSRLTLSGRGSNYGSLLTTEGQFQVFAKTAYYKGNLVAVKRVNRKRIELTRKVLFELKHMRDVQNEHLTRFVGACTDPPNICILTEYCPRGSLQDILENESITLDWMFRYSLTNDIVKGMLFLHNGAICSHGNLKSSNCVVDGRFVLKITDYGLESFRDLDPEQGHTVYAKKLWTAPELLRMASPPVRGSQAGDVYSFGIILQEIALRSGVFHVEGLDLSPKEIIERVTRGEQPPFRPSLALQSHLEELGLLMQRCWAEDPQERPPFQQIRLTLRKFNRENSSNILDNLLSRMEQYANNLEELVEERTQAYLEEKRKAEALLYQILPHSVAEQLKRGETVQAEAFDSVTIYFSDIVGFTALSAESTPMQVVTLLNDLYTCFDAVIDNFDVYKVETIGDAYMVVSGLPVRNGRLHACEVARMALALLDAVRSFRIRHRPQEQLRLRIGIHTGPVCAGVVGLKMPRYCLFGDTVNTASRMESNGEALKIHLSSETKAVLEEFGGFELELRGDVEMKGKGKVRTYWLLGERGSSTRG

The assay has as its target Atrial natriuretic peptide receptor 1 (Homo sapiens) (UniProt P16066). Description: Natriuretic polypeptide receptor (hNpr1) antagonism - Confirmation. Further: nearly all actives have a fitted effect of over 70% in size. The conditions noted are these: HEK293 hNpr1 cGMP GloSensor luminescence, ANP-stimulated; series mostly up to 57.6 µM. On the procedure: In order to identify small molecular compounds that inhibit the hNpr1 receptor we developed a high-throughput assay to measure inhibition of the guanylate cyclase activity of the receptor. cGMP production was measured using a circular permutated Firefly luciferase (FLuc) enzyme functionally linked to the cGMP binding domain of human phosphodiesterase 5 (GloSensor technology pGS-40F, (Fan, F. et al. 2008). The cGMP-sensor was expressed in human embryonic kidney 293 (HEK-293) cells and FLuc activity was measured after stimulation with hNrp agonist peptide. hNrp agonists activates the receptor's associated guanylyl cyclase (GC) domain producing cGMP which then binds to the GloSensor resulting in FLuc activation, the enzymatic activity of which can be measured as bioluminescence with addition of luciferin substrate. A cytotoxicity counter-screen using the HEK-hNpr1-cGMP-sensor cells was also performed on the follow-up compounds. F. Fan, B. F. Binkowski, B. L. Butler, P. F. Stecha, M. K. Lewis, K. V. Wood, Novel genetically encoded biosensors using firefly luciferase. ACS Chem Biol 3, 346-351 (2008).
PROTOCOL TABLES (as described by Inglese J, Shamu CE and Guy RK. 2007) SEQUENCE No. (e.g., 1, 2, 3, etc.); PARAMETER (e.g., Cells, Incubation, Reagent, etc.); VALUE and DESCRIPTION. GLOSENSOR PROTOCOL 1. Cells. Seed 1500 HEK293 cGMP-sensor cells expressing hNpr1 per well in 4uL into Greiner 1536-well white/solid bottom high base, tissue culture-treated plates. 2. Incubation. Incubate plated cells at 37C in 5% CO2, 95% RH overnight. 3. Reagent. Add 1uL per well GloSensor reagent from Promega (2% final concentration) or CO2 independent media vehicle control to respective columns of Greiner 1536-well plates. 4. Incubation. Incubate plated cells at room temperature for 2 h, protect from light. 5. Compounds. Library compounds and A-71915 control added at 23 nL per well, transferred by Pin Tool. 6. Incubation. Incubate plated cells for 30 min. at room temperature, protect from light. 7. Detector. GloSensor baseline pre-read luminescence measured using CCD-based camera (Viewlux). 8. Compound. Add 1uL of hNppA peptide to 0.1 nM final concentration to stimulate hNpr1 or CO2 independent media as vehicle control. 9. Incubation. Incubate treated cells at room temperature for 20 min., protect from light. 10. Detector. GloSensor post-hNppA luminescence measured using CCD-based camera (Viewlux). NOTES (numbers refer to Sequence numbers above) 1. HEK293 cells expressing hNpr1 and GIP/pGS-40F grown to 85-95% confluence (48-72 h) in T175 culture flasks (CO2 independent media supplemented with 10% FBS, 1% Pen/Strep antibiotics and 1 ug/mL puromycin). Trypsinize and harvest cells from T175 culture flasks and filter through 40 um cell strainer. Cells counted with Invitrogen Countess (30,000,000 - 50,000,000 cells/flask). Cells diluted to a final concentration of 375 cells/uL in CO2 independent media and a Millipore multidrop used to dispense 1500 cells per well (4uL/well) into 13 1536-well Greiner White/Solid bottom, high base tissue-culture treated (TC) plates and one Aurora 1536-well Black/Clear bottom, low base, TC plate (for visual inspection of cell health throughout the duration of the assay). 2. Cells incubated overnight at ambient temperature, 24 h. at 37C in 95% RH incubator protected from light, covered with metal lid with gas-exchange holes. 3. Prepare GloSensor Reagent (Promega): Reconstitute GloSensor luciferase substrate by adding 8.2mL Hepes buffer to 250mg substrate, mix well, protect from light and stored at -80C. Prepare a fresh 12% GloSensor solution in CO2 independent supplemented plating media (see above). Mix well and store at ambient temperature, protected from light. 1uL 12% GloSensor Luciferase Reagent added (2% final concentration) to respective columns of 13 x 1536-well Greiner plate with BioRaptr, 1uL CO2 independent plating media added to respective columns as vehicle control with BioRaptr. 4. […]
Turning to `COc1ccc(-c2noc(CC3CCN(C(=O)Cc4ccc(OC)c(OC)c4)CC3)n2)cc1`, the Potency is 3.43 µM (active).

For `COc1ccc(-c2noc(CC3CCN(C(=O)Cc4ccc(C)cc4)CC3)n2)cc1`, the Potency is 27.3 µM (active).

Take `COc1ccc(OCC2(C)COc3ccc(C(=O)Nc4cccnc4)cc3N2)cc1` (stereo not drawn): the Potency was 35.3 µM (active).

In the case of `O=c1[nH]c(C2CCCN(Cc3ccccn3)C2)nn1-c1ccc(Cl)cc1` (stereo not drawn), the Potency was 6.85 µM (active).

For `CC(C)(C)c1csc(NC(=O)c2ccc3c(c2)OCCN(C2CCC2)C3)n1`, the Potency is 35.3 µM (active).

Take `COc1cccc(NC(=O)Cn2c(N(C)Cc3ccccc3)nc(C)cc2=O)c1`: the Potency is 10.9 µM (active).

Consider `COc1cccc(C2C(C(=O)Nc3ccccc3)=C(C)N=C3SC=C(CC(=O)NCC(C)C)N32)c1` (stereo not drawn), for which the Potency entry is “inactive”.

Turning to `COc1ccc(-c2noc(CC3CCN(C(=O)CC4CCCCC4)CC3)n2)cc1`, the Potency was 10.9 µM (active).

`COc1cccc(-c2noc(CC3CCN(C(=O)c4ccc(F)cc4)CC3)n2)c1`: the Potency was 6.11 µM (active).

As to `Cc1c[nH]c(CN2CCCC(CCc3ccc(F)cc3F)C2)c(C)c1=O` (stereo not drawn), the Potency is 3.43 µM (active).

For `O=C(c1ccc(Cl)cc1)N1CCCC(n2cc(-c3nc(-c4ccccc4)no3)nn2)C1` (stereo not drawn), the Potency is 19.3 µM (active).

In the case of `CC1(C(=O)NCc2ccc3c(c2)OCO3)CCc2cnc(NCc3ccccc3)nc21` (stereo not drawn), the Potency was 35.3 µM (active).

In the case of `CC(C)c1noc(-c2cn(C3CCN(C(=O)c4ccc(N(C)C)cc4)C3)nn2)n1` (stereo not drawn), the Potency was 15.3 µM (active).

For the molecule `Cc1ccc2nc(C3CCCN(Cc4ccc(C#N)cc4)C3)[nH]c(=O)c2c1` (stereo not drawn), the Potency is 24.3 µM (active).

Take `COC(=O)c1cccc(NC(=O)CCNc2c(C)nc3cnccn23)c1`: the Potency was 21.7 µM (active).

As to `CC(C)c1nncn1C1CCN(S(=O)(=O)c2cccc(Br)c2)CC1`, the Potency was 19.3 µM (active).

On to `O=C(NCC1CC1)c1nc2c(o1)CCN(Cc1cccc(F)c1F)CC2`, for which the Potency was 28 µM (active).

Take `Cc1cc(N2CCCC(Cn3cc(Cc4ccccc4)nn3)C2)nc(N)n1` (stereo not drawn): the Potency was 6.11 µM (active).

For `Cc1nn2c(c1-c1ccccc1-c1ccccc1)N(CC1CC1)CCC2`, the Potency was 2.8 µM (active).

For the molecule `COc1ccc(CN2C(=O)CO[C@H]3CN(Cc4ccc5c(c4)OCO5)C[C@H]32)cc1`, the Potency was 31.4 µM (active).

For `CCN(CCCNC(=O)c1nnn2cc(-c3ccccc3)[nH]c(=O)c12)c1ccccc1`, the Potency result was “inactive”.

For `COc1ccc(C2Cn3nnc(C(=O)N4CCN(C(=O)c5cccc(Cl)c5)CC4)c3CO2)cc1` (stereo not drawn), the Potency is 13.7 µM (active).

Consider `CN1CCN(C(=O)C(C)(C)Oc2nn(Cc3cccc(Cl)c3)c3ccccc23)CC1`, for which the Potency is 28 µM (active).

For the molecule `O=C(c1ccc(F)cc1Cl)N1CCC(n2cc(-c3nc(-c4ccccc4)no3)nn2)C1` (stereo not drawn), the Potency is 4.32 µM (active).

Consider `N#Cc1cccc(CN2CCC(C3=NC(O)c4cc(F)ccc4N3)CC2)c1` (stereo not drawn), for which the Potency is 15.3 µM (active).

For `COc1ccc(C2Cn3nnc(C(=O)N4CCN(C(=O)c5ccc(C)cc5C)CC4)c3CO2)cc1` (stereo not drawn), the Potency was 24.3 µM (active).

Regarding `Cc1cccc(C(=O)N2CCC(Oc3ccc(-c4noc(C(C)C)n4)cc3)C2)c1` (stereo not drawn), the Potency is 27.3 µM (active).

For `COc1ccc(CCNC(=O)c2noc(-c3ccc(C)cc3)n2)cc1OC`, the Potency is 24.3 µM (active).

On to `COc1cccc(CNC(=O)Cn2c(N(C)Cc3ccccc3)nc(C)cc2=O)c1OC`, for which the Potency was 24.3 µM (active).

For the molecule `O=C1c2cnc(-c3ccc(Cl)cc3)nc2OCCN1Cc1ccccc1`, the Potency was 35.3 µM (active).

On to `O=C(c1cc(F)ccc1Cl)N1CCN(c2cc(-c3ccc(F)cc3)[nH]n2)CC1`, for which the Potency was 27.3 µM (active).

For the molecule `Cc1cc(CNC(=O)c2ccc(-c3ccccc3Cl)o2)n(C)n1`, the Potency was 24.3 µM (active).

Consider `O=C(c1ccc(F)cc1F)N1CCN(c2cc(-c3ccc(Cl)cc3)[nH]n2)CC1`, for which the Potency was 17.2 µM (active).

As for `Cc1noc(C)c1-c1cc(-c2ccccc2Oc2ccccc2)cn2cncc12`, the Potency was 19.8 µM (active).

Consider `Cc1ccc(C(=O)N2CCN(c3cc(-c4ccc(Cl)cc4)[nH]n3)CC2)c(C)c1`, for which the Potency is 6.11 µM (active).

Consider `O=C(c1ccccc1)N1CCNc2cnc(Nc3cccc(C(F)(F)F)c3)nc2C1`, for which the Potency was 31.4 µM (active).

Consider `Cc1cccc(CN2CCc3nc(C(=O)Nc4ccc(Cl)cc4)oc3CC2)c1`, for which the Potency is 9.94 µM (active).

With `CC(C)c1cc(C(=O)N2CCC(n3cc(-c4ccccn4)nn3)CC2)n(C)n1`, the Potency was 13.7 µM (active).

Turning to `O=C1NCN(Cc2ccc(Cl)cc2)C12CCN(Cc1ccccc1)CC2`, the Potency was 15.3 µM (active).

With `CCc1ccc(C(=O)N2CCN(c3cc(-c4ccc(F)cc4)[nH]n3)CC2)cc1`, the Potency is 24.3 µM (active).

`C1CCC(COCCc2noc(C3CNC3)n2)C1`: the Potency is 21.7 µM (active).

On to `COc1ccc(S(=O)(=O)N2CCc3c(C(=O)NCCc4ccccn4)cccc32)cc1`, for which the Potency is 24.3 µM (active).

Take `O=C(Cc1c[nH]c2ncc(-c3ccccc3F)cc12)N1CCOCC1`: the Potency is 31.4 µM (active).

For `COc1ccc(CC(=O)N2CCC(Cc3nc(-c4ccccc4)no3)CC2)cc1OC`, the Potency was 12.2 µM (active).

For `Cc1noc(C)c1-c1cnc2[nH]cc(CC(=O)N3CCOCC3)c2c1`, the Potency is 31.4 µM (active).

Consider `CC1=NS(=O)(=O)N(C)C=C1C(=O)OCc1nc(-c2ccc(C)cc2)no1`, for which the Potency was 10.9 µM (active).

With `O=C(NCc1nnc2cc(-c3nc(C4CC4)no3)ccn12)c1ccc(F)cc1Cl`, the Potency was 17.2 µM (active).

Consider `Cc1ccc2c(c1)nc1n2[C@@H](CNS(=O)(=O)c2ccccc2)COC1`, for which the Potency was 35.3 µM (active).

With `CN(Cc1csc(-c2ccccc2)n1)c1cc(C2CC(O)C2)nc(N)n1` (stereo not drawn), the Potency was 2.43 µM (active).

Turning to `Cc1nc(-c2ccncc2)ncc1C(C)Nc1ncnc(C)c1C` (stereo not drawn), the Potency was 21.7 µM (active).

Turning to `COc1ccccc1Nc1cnc2ccc(N(C)Cc3cccnc3)nn12`, the Potency was 31.4 µM (active).

As to `O=C(c1ccccn1)N1CC(Oc2ccc(-c3noc(C4CC4)n3)cc2)C1`, the Potency is 17.2 µM (active).

For `Cc1ccc(OCc2nc(C3CCN(C(=O)CCc4nc5ccc(Cl)cc5[nH]4)CC3)no2)cc1`, the Potency was 24.3 µM (active).

Turning to `O=C(c1ccc2cc[nH]c2c1)N1CCC2(CC1)N=C(c1ccc(Cl)cc1)NO2`, the Potency is 19.3 µM (active).

Regarding `O=[S+]1([O-])NCC2(CCCN(Cc3ccc(C(F)(F)F)cc3)C2)Oc2ncccc21` (stereo not drawn), the Potency was 24.3 µM (active).

In the case of `O=C(c1ccccc1)N1CCC(C(=O)N2CCC(Cc3nc(-c4ccc(F)cc4)no3)CC2)CC1`, the Potency was 17.2 µM (active).

Turning to `COc1ccc(-c2noc(CC3CCN(C(=O)Cc4ccccc4)CC3)n2)cc1`, the Potency was 24.3 µM (active).

For the molecule `OC1(Cc2cc(-c3ccccc3)no2)CCN(c2ncncn2)CC1`, the Potency is 7.69 µM (active).

The record behind these values is PubChem BioAssay AID1347044 (National Center for Advancing Translational Sciences (NCATS), 2019).
